Compounds with a hit are over-represented: about 2.1% of the library has one in this group of screens.
aSyn UTR inh – 5' untranslated region of α-synuclein, MLPCN primary screen | inhibition, % (tested at 7.5 µM) | 0.82% of 300,000 active | alpha-synuclein 5'UTR reporter, inhibitor activity; in the data active = inhibition above about 60%; inconclusive = no clear call, values can overlap the other calls;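 note: H4 neuroglioblastoma cells stably carrying SNCA 5'UTR luciferase fusion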
TRPM1 prom inh – MITF TRPM1 promoter inhibition in SK-MEL-5 cells | 0.83% of 330,000 active | SK-MEL-5 TRPM1 promoter luciferase, 24 h | inhibition, % at 12.5 µM;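 active = mean inhibition across replicates of 60% or more, whatever share of single replicates reaches that level; inconclusive = some that reach 60%, reason not given; inactive = mean inhibition across replicates below 60%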
Shn3 inh set2 – inhibitors of Schnurri-3 3'UTR reporter in osteoblasts; 0.52% of 360,000 active; Clone20 osteoblast Shn3 3'UTR firefly luciferase, 24 h; inhibition, % at 12.5 µM; AID 588674;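 active = mean inhibition of at least 75% with every replicate also reaching 75%; inconclusive = mean inhibition at least 75% but some replicate below; inactive = mean inhibition below 75%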
PAX8 reporter – PAX8 transcriptional activity inhibition | inhibition, % at 12.6 µM | RMG-I TPO-luciferase reporter, SteadyGlo, 24 h | 1.2% of 360,000 active | AID 652154;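 active = mean replicate inhibition at least 60% with every replicate also reaching 60%; inconclusive = only one of the two criteria is met; inactive = mean below 60% and not all replicates reaching 60%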;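 note: luciferase light reporting Pax8 driven TPO promoter activity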
LMP1 NFkB inh – Epstein-Barr LMP1 NF-kappaB reporter inhibition. 0.69% of 350,000 active. inhibition, % at 12.5 µM. LMP1-induced NF-kappaB luciferase reporter cells, luminescence. AID 504558; in the data active = inhibition above about 41%; inconclusive = no clear call, values can overlap the other calls
Large screens that a line does not name were inactive; ! = not confirmed by another sample.

CC(C)C[C@@H](CN1CCC[C@@H]1CN1C(=O)C(=O)NC[C@@H]1Cc1ccccc1)N1C[C@H](Cc2ccc(O)cc2)N(CC2CCCCC2)C(=O)C1=O	none (no result: aSyn UTR inh)
Cc1cc(C(=O)Nc2cccc3c2O[C@@H](CN(C)Cc2ccc(-c4ccccc4)cc2)[C@H](C)CN([C@H](C)CO)C3=O)n(C)n1	PAX8 reporter 69.8 (no result: aSyn UTR inh, TRPM1 prom inh, Shn3 inh set2, LMP1 NFkB inh)
Clc1ccc(OCCN2CCCCC2)cc1Cl	none (no result: PAX8 reporter)
Cc1ccc(C)c(NS(=O)(=O)c2ccc(-c3cnc(C4CC4)o3)cc2)c1	aSyn UTR inh 93.2, PAX8 reporter 84.8
COc1cc(/C=N/NC(=O)c2cccc(S(=O)(=O)N3CCOCC3)c2)cc(OC)c1O	LMP1 NFkB inh 65
COc1ccc(Cl)cc1C(=O)NCCN(C)C	none
CC(O)(c1ccccc1)c1nc(-c2csc3ccccc23)cs1 (stereo not drawn)	none (no result: aSyn UTR inh, TRPM1 prom inh, LMP1 NFkB inh)
CCCNC1=C(N(C(C)=O)c2cccc(F)c2)C(=O)c2ccccc2C1=O	aSyn UTR inh 91.7, TRPM1 prom inh 98.4, PAX8 reporter 108.8
COc1ccc(S(=O)(=O)Nc2ccc3c(c2)C(=O)N([C@@H](C)CO)C[C@H](C)[C@@H](CN(C)C(=O)Nc2ccc(C(F)(F)F)cc2)OCCCC[C@@H](C)O3)cc1	PAX8 reporter 84 (no result: aSyn UTR inh, TRPM1 prom inh, Shn3 inh set2, LMP1 NFkB inh)
CCOc1ccc(NC2CCN(C(C)=O)CC2)cc1	LMP1 NFkB inh 42
CCc1ccc(/C=N/NC(=O)c2ccccn2)cc1	LMP1 NFkB inh 48.7 (no result: Shn3 inh set2)
COc1cc(CC(=O)OCC(=O)c2ccc3c(c2)OCCO3)cc(OC)c1OC	aSyn UTR inh 100 (no result: PAX8 reporter)
CC1(C)CC(=O)C=C(NCCN2CCN(C(=S)Nc3ccccc3)CC2)C1	LMP1 NFkB inh 69.7
COc1cccc(/C=C/C(=O)NCCc2ccc3c(c2)OCCO3)c1	none
CCC1CSC(Nc2ccc(C(=O)/C=C/c3ccc(OC)c(OC)c3)cc2)=N1 (stereo not drawn)	Shn3 inh set2 87
C/C(=N\NC(=O)C12CCC(C)(C(=O)O1)C2(C)C)c1ccccc1O (stereo not drawn)	none
C[C@H](CO)N1C[C@H](C)[C@H](CN(C)Cc2ccc(-c3ccccc3)cc2)Oc2c(NC(=O)c3ccc(-c4nccs4)cc3)cccc2C1=O	none (no result: aSyn UTR inh, TRPM1 prom inh, Shn3 inh set2, LMP1 NFkB inh)
CCN(CC)C1=NS(=O)(=O)c2cc([N+](=O)[O-])ccc21	none
CCN(C)C[C@@H]1Oc2cc(C#CCC3CCCC3)ccc2S(=O)(=O)N([C@@H](C)CO)C[C@H]1C	none (no result: aSyn UTR inh, TRPM1 prom inh, Shn3 inh set2, LMP1 NFkB inh)
C[C@@H]1CN([C@H](C)CO)S(=O)(=O)c2ccc(C#CCN(C)C)cc2O[C@H]1CN(C)S(=O)(=O)c1cccc(F)c1	none (no result: aSyn UTR inh, TRPM1 prom inh, Shn3 inh set2, LMP1 NFkB inh)
CCOc1cccc(/C=N/NC(=S)Nc2cc(S(=O)(=O)N3CCOCC3)ccc2N2CCOCC2)c1O	aSyn UTR inh 81
Cc1ccc(C(=O)Nc2ccc(CC(=O)O)cc2)o1	none (no result: PAX8 reporter)
COc1ccc(/C=C2\SC(=N)N(c3nccs3)C2=O)cc1OC	aSyn UTR inh 64.9
C=C1C[C@H]2[C@@H]3C=C(C)C4=CC(=O)CC[C@]4(C)[C@H]3CC[C@]2(C)[C@@]1(OC(C)=O)C(C)=O	none
CC12CCC(C(=O)N/N=C/c3ccc(O)cc3O)(OC1=O)C2(C)C (stereo not drawn)	Shn3 inh set2 89
C[C@H]1CCCCO[C@@H](CN(C)Cc2ccc(Cl)c(Cl)c2)[C@@H](C)CN([C@@H](C)CO)C(=O)c2cc(NC(=O)Nc3ccc(C(F)(F)F)cc3)ccc2O1	PAX8 reporter 83.3 (no result: aSyn UTR inh, TRPM1 prom inh, Shn3 inh set2, LMP1 NFkB inh)
Cc1ccccc1Cn1cc(NC(=O)c2noc(C(C)C)c2[N+](=O)[O-])cn1	aSyn UTR inh 106
Cc1ccc(-n2ncc3c(=O)n(CC(=O)N4CCN(c5ccccc5)CC4)cnc32)cc1	none
COc1cc(C)c(NC(=O)C(=S)N2CCCC2)cc1C	none
CC(C)(C)C(=O)NC(=S)NNC(=O)c1ccc(-c2ccccc2)cc1	aSyn UTR inh 66.9, TRPM1 prom inh inconclusive, Shn3 inh set2 94.5 (no result: PAX8 reporter)
Cc1ccc(-c2ccc3c(c2)O[C@@H](CN(C)C(=O)Nc2ccccc2)[C@@H](C)CN([C@H](C)CO)S3(=O)=O)cc1	PAX8 reporter 68 (no result: aSyn UTR inh, TRPM1 prom inh, Shn3 inh set2, LMP1 NFkB inh)
COc1ccc(CN2CCC(N(CCc3ccccc3)Cc3ccccc3)CC2)c(OC)c1	Shn3 inh set2 89.2
Cc1ccc(-n2ncc3c(=O)n(CC(=O)N4CCN(C(=O)c5ccco5)CC4)cnc32)cc1	PAX8 reporter 73 (no result: aSyn UTR inh)
O=c1cc(NCc2ccccc2)nc2ccccn12	none
COC(=O)C12OCC34C(CC5C(C)=C(O)C(=O)CC5(C)C3C(O)C1O)OC(=O)C(OC(=O)C=C(C)C)C24 (stereo not drawn)	TRPM1 prom inh 72, Shn3 inh set2 99, PAX8 reporter 99, LMP1 NFkB inh 85 (no result: aSyn UTR inh)
COc1ccccc1CNc1nc(Nc2cccc(-c3cnco3)c2)c2sccc2n1	PAX8 reporter 74 (no result: aSyn UTR inh, TRPM1 prom inh, LMP1 NFkB inh)
Cc1ccc2nc(SCC(=O)Nc3c(F)cccc3F)[nH]c2c1	none
COC1=CC(=O)c2ccccc2C1=O	TRPM1 prom inh 101.6 (no result: aSyn UTR inh, PAX8 reporter)
c1ccc2nc(-c3nc4ccccc4[nH]3)ccc2c1	aSyn UTR inh 74.4 (no result: PAX8 reporter)
C=CCC[C@H](Cc1ccc(F)cc1)C(=O)OC[C@H](Cc1c[nH]c2ccccc12)NC(=O)[C@@H](CC=C)CC(=O)N[C@@H](CO)Cc1ccccc1	TRPM1 prom inh 75.0 (no result: aSyn UTR inh)
Cc1ccc(C2CC2C(=O)NNC(=S)Nc2ccc(Cl)cc2)cc1 (stereo not drawn)	none (no result: PAX8 reporter)
O=C(CCc1ccncc1)NC1CCCc2c1cnn2-c1cc(F)cc(F)c1 (stereo not drawn)	aSyn UTR inh 78.7 (no result: PAX8 reporter)
CCCCCCCCn1c2c(c(=N)c3ccccc31)CCC2	TRPM1 prom inh 89.9, Shn3 inh set2 91.5, PAX8 reporter 80.0
N#Cc1cccc(-c2ccc(C3[C@@H]4CN(C(=O)c5ccc6c(c5)OCO6)C[C@H]3N4)cc2)c1 (stereo partly drawn)	none (no result: aSyn UTR inh, TRPM1 prom inh, Shn3 inh set2, LMP1 NFkB inh)
CC1Cc2ccccc2N1C(=S)NC(=O)c1cccc(Br)c1 (stereo not drawn)	none
CCCn1nnnc1NCc1ccc(N(CC)CC)cc1	none
COc1ccc(NC(=O)c2nc[nH]c2C(=O)Nc2ccccc2C)cc1	none (no result: PAX8 reporter)
COc1ccc(NC(=O)c2nn(C34CC5CC(CC(C5)C3)C4)cc2[N+](=O)[O-])cc1	PAX8 reporter 128
COc1ccc(S(=O)(=O)N2CCC(C(=O)NC3CC3)CC2)cc1OC	LMP1 NFkB inh 67
CC1CCN(c2nc3ccc(C(=O)NCCCN4CCCCC4)cc3s2)CC1	none
O=C(c1ccccc1)c1ccccc1N1C(=O)C=CC1=O	Shn3 inh set2 93
OC1(c2cccc(C(F)(F)F)c2)CCN(c2ncnc3c2[nH]c2ccc(F)cc23)CC1	Shn3 inh set2 89.1, LMP1 NFkB inh 44.0 (no result: aSyn UTR inh, PAX8 reporter)
O=[N+]([O-])c1ccc(Nc2ccc(N3CCOCC3)cc2)c([N+](=O)[O-])c1	PAX8 reporter 90
Cc1ccccc1OCC(=O)N/N=C/c1cccc2cccnc12	none
COc1ccc(S(=O)(=O)Nc2ccc3c(c2)CC(=O)N([C@@H](C)CO)C[C@H](C)[C@H](CN(C)Cc2ccc(-c4ccccc4)cc2)O3)cc1	none (no result: aSyn UTR inh, TRPM1 prom inh, Shn3 inh set2, LMP1 NFkB inh)
O=C(c1ccc(F)cc1)N1C[C@@H]2N[C@H](C1)C2c1ccc(-c2ccc(F)cc2)cc1 (stereo partly drawn)	PAX8 reporter 83.6! (no result: aSyn UTR inh, TRPM1 prom inh, Shn3 inh set2, LMP1 NFkB inh)
C=CC[C@H](CC(=O)N(CCO)Cc1ccccc1)C(=O)N[C@H](COC(=O)[C@@H](CC=C)Cc1ccc(F)cc1)C(C)(C)C	none (no result: aSyn UTR inh)
Cc1c(CCOC(=O)c2ccccc2)sc[n+]1CC(=O)c1ccc(Br)cc1	none (no result: PAX8 reporter)

Source: PubChem (Broad Institute)
